# Laboratory results from PubChem BioAssay (NCI).
# This is part of a sample that, as a whole, favours compounds with a hit. Of some 83,000 tested, about 20% had one in any assay.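 Step 1: grow cells in 96-well plates. Step 2: add test compound at a single concentration. Step 3: incubate 48 h. Step 4: record percent growth.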 A number with no mark means an inactive call. Calls of active or inactive are those of the source. How the source made its calls: active means growth percent below 10; inactive means the rest.
# Columns and labels:
# Assay in all cases: NCI-60 one-dose screen, 48 h (100 = growth as untreated, 0 = no growth, -100 = all killed)
# Conditions in all cases: 10 µM unless noted
# [1] = test system: RPMI-8226 leukemia
# [2] = test system: OVCAR-8 ovarian
# [3] = test system: OVCAR-5 ovarian
# [4] = test system: OVCAR-4 ovarian
# [5] = test system: SK-OV-3 ovarian
# [6] = test system: IGROV1 ovarian
# [7] = test system: OVCAR-3 ovarian
# [8] = test system: NCI/ADR-RES ovarian
# [9] = test system: T-47D breast
# [10] = test system: HS 578T breast
SMILES,growth [1],growth [2],growth [3],growth [4],growth [5],growth [6],growth [7],growth [8],growth [9],growth [10]
C#CCn1cc(C=C2C(=O)NC(=O)NC2=O)c2cc(Cl)ccc21,70.3%,87.5%,74.3%,75.9%,112%,82.8%,88.5%,99.8%,60.8%,–
COC(=O)C1=C(C)NC(C)=C(C(=O)OC)C(N2C(=O)CCC2=O)C1 (stereo not given),66.8%,88.7%,114%,79.4%,104%,99.3%,–,95.9%,93.9%,107%
Cc1c(-c2noc(-c3ccc([N+](=O)[O-])cc3)n2)no[n+]1[O-],93.3%,107%,104%,102%,111%,–,94.4%,96.2%,104%,104%
O=[N+]([O-])c1cc2c(ccc3occc32)o1,36.5%,30%,72.7%,66.6%,14.7%,27.1%,39.4%,29.2%,95.1%,–
CN(C)CCNc1cc(-c2ccccc2)nc2ccccc12,-8.18% (active),-34.4% (active),-39.7% (active),-25% (active),36.4%,–,-92.5% (active),-1.85% (active),-5.18% (active),11.1%
COc1cccc(C(=O)Cn2cc(/C=C(\C#N)S(=O)(=O)c3ccccc3)c3ccccc32)c1,72.2%,89.3%,47.9%,95.6%,85%,–,103%,90.6%,91.6%,106%
O=C1c2cc(Br)ccc2Oc2cc([N+](=O)[O-])ccc2N1c1ccc(I)cc1F,104%,94.6%,97.7%,94.5%,115%,97.9%,109%,99.6%,100%,–
CCOC(=O)C1=C(C)N=c2s/c(=C\c3cc(Cl)ccc3O)c(=O)n2C1c1ccc(OC)cc1 (stereo not given),78.6%,90.4%,93.1%,94.7%,104%,87.6%,–,85.6%,82%,117%
COc1ccc(OC)c(N(CCN2C(=O)c3ccccc3C2=O)C(=O)CCl)c1,32.9%,65.6%,65.9%,-49.5% (active),91.3%,-73.4% (active),14.6%,49.2%,95.4%,–
CC[C@]1(O)C[C@@H]2CN(CCc3c([nH]c4ccccc34)[C@@](C(=O)OC)(c3cc4c(cc3OC)N(C)[C@H]3[C@@](O)(C(=O)OC)[C@H](OC(=O)CCCBr)[C@]5(CC)C=CCN6CC[C@]43[C@@H]65)C2)C1,6.27% (active),19.4%,24.9%,35.3%,30.8%,11.2%,–,13.8%,74.2%,8.92% (active)
Cc1ccc(S(=O)(=O)c2c(COC(=O)c3cccc(C)c3)c(-c3ccccc3)nn2C)cc1,78.5%,88.5%,115%,-59% (active),104%,80.9%,-77.9% (active),106%,-64.3% (active),–
O=c1cc(NC2CCN(CCCc3ccccc3)CC2)c2cc(Cl)ccc2o1,-8.63% (active),-0.533% (active),30.5%,12.7%,4.31% (active),-4.09% (active),-16.6% (active),6.68% (active),4.55% (active),–
COc1ccc(-c2nsc3c2NC(=O)CC3c2ccc3c(c2)OCCO3)cc1 (stereo not given),31.5%,35.3%,37.5%,36.9%,3.12% (active),49%,–,21%,50.2%,28.4%
CCOc1ccc2nc(C)cc(Nc3ccc(Br)cc3)c2c1,82.6%,97.9%,97.7%,82.2%,101%,–,107%,95.4%,97.1%,117%
COc1ccccc1C(=O)/C=C/c1ccccc1,-2.98% (active),78.1%,101%,88.6%,90.3%,85.7%,–,76.4%,81.4%,–
CCN(CC)CCNC(=O)C(Cl)=C1C(Cl)=C(Cl)C(Cl)=C1Cl,30.6%,15.8%,120%,41.9%,58.7%,59.1%,–,44.7%,56.6%,82.2%
CCOc1c(Br)cc(C2C(C(=O)OC)=CN(C)C=C2C(=O)OC)cc1OC,7.41% (active),85.8%,83.9%,72.9%,87.5%,67.7%,–,71%,57.2%,75.8%
O=C(NC1CCN(Cc2ccccc2)CC1)c1cc(C(=O)NC2CCN(Cc3ccccc3)CC2)cc(C(=O)NC2CCN(Cc3ccccc3)CC2)c1,56.4%,91.9%,112%,60.5%,79.8%,–,87%,82.1%,72.5%,79.6%
O=c1oc2ccc(F)cc2c(=O)n1-c1ccc(I)cc1F,-20.4% (active),8.61% (active),22.2%,12.4%,-4.12% (active),17.2%,–,2.32% (active),-16.2% (active),-4.95% (active)
COc1cc(OC)cc(N2C(=O)N(Cc3ccc(C(C)(C)C)cc3)c3ccccc3S2(=O)=O)c1,34.6%,96%,86.2%,81.8%,93.4%,–,92.2%,73.2%,81.1%,90.9%
Cc1ccc(C(=O)c2oc3ccc4c(C)cc(=O)oc4c3c2C)cc1,0.992% (active),8.23% (active),66%,33.9%,46.9%,–,28.7%,29.5%,14.8%,86.5%
CC(=O)O[C@@H]1/C=C/C(=O)N[C@@H](C)CCC/C=C/[C@@H]2CCC[C@H]21,87.5%,99.4%,87.8%,109%,103%,–,106%,101%,98.6%,133%
CC(=Nc1ccccc1)C1=C(O)C(Cc2ccc(F)cc2)NC1=O (stereo not given),5.55% (active),33.3%,44.9%,45.5%,11.7%,36.7%,-36.9% (active),10.6%,27.7%,–
COc1cc(C#N)cc2[nH]c(=O)oc12,107%,112%,98.8%,96.9%,113%,–,106%,99.6%,101%,99.1%
Nc1no[n+]([O-])c1-c1nnc2c(n1)-c1ccccc1C2=O,18.1%,65.7%,83.9%,-97.5% (active),111%,82.6%,-20.2% (active),72.1%,61%,–
Nc1ccc(C2c3ccccc3Oc3ccccc32)cc1,94%,102%,101%,105%,98.3%,91.8%,96.4%,100%,84.1%,–
Clc1ccc(Nc2scc3[n+]2CCC3)cc1,98.5%,103%,96.5%,88.9%,97.7%,104%,–,96.8%,89.7%,100%
CC(C)(C)c1ccc(C2CC(=O)C3=C(C2)Nc2ccccc2N(C(=O)c2ccccc2Cl)C3c2ccc(F)cc2)cc1 (stereo not given),14.1%,-12% (active),38.9%,-68.3% (active),62.5%,-26.7% (active),–,24.3%,9.46% (active),81.5%
O=c1[nH]nnc2c1ncn2C1OC(CO)C(O)C1O (stereo not given),37.6%,95.9%,87.4%,35.9%,14.5%,32.7%,41.7%,39.5%,77.1%,–
